Source: PubChem BioAssay AID2013 (Sanford-Burnham Center for Chemical Genomics, 2009)
Hit rate of the full screen: of about 290,000 compounds, about 370 (0.13%) were called active.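 How the source made its calls: active means spots per cell inhibited over 60%, with over 100 cells counted and total cytoplasm intensity under 500,000; inconclusive means wells with under 100 cells, flagged as likely toxic; inactive means the rest.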 Only a selection was taken, and actives are over-represented in it overall. Results with a measured potency or affinity are listed apart.

target: G-protein coupled receptor 55 (Homo sapiens) (UniProt Q9Y2T6); test: inhibition of LPI-stimulated GPR55 beta-arrestin translocation – imaging, U2OS, beta-arrestin-GFP, LPI agonist, primary screen (AID 2013); conditions: LPI antagonism, at 10 µM, hits give high values;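 further: U2OS cells stably carrying GPR55 and arrestin-GFP stimulated by 5 µM LPI near EC80; imaged beta-arrestin-GFP aggregate spots per cell after agonist stimulation; plate controls were LPI-stimulated DMSO wells for no effect and DMSO wells without LPI for full effect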
Sequence (Q9Y2T6 whole entry, looked up): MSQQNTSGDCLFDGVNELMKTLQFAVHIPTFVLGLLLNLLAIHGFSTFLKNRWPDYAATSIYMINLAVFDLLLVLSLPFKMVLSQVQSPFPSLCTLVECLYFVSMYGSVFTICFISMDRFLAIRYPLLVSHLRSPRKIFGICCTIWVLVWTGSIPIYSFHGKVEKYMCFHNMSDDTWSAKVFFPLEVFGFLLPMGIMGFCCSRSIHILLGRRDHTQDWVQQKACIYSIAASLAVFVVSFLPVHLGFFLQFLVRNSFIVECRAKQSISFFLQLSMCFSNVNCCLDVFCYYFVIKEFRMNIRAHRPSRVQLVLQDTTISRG

inhibition, inactive:
O=C(Cn1ncn2c(cc3ccccc32)c1=O)NCCc1cccs1 -4.4%
Cc1ccc(NC(=O)C2C3C=CC4(O3)C2C(=O)N(CCCN2CCCCC2)C4C(=O)NC2CCCCC2)cc1C (stereo not drawn) 1.2%
CN(c1ccc(C(=O)NCCSCc2ccccc2)cc1)S(=O)(=O)c1ccccc1 -5.5%
CN1C2CCC1/C(=C\c1ccccc1)C(=O)/C2=C\c1ccccc1 15.1%
Cc1ccc(C(C)C)c(OCC(O)CN2CCc3ccccc3C2)c1 (stereo not drawn) 2.1%
O=C1Nc2ccccc2N(O)N1c1ccc(S(=O)(=O)N2CCCCCC2)cc1 7.8%
O=C1/C(=C/c2ccccc2)SC(=S)N1C1CCS(=O)(=O)C1 (stereo not drawn) 9.4%
N=c1c2c(ncn1CCN1CCOCC1)Oc1cc(O)ccc1C2c1ccccc1 (stereo not drawn) 16.4%
COc1ccc(NS(=O)(=O)c2ccc(OC)c(N(C)S(=O)(=O)c3ccc(Cl)cc3)c2)cc1 1.4%
CC(C)(C)c1ccc(-c2c(C(=O)O)c(C(=O)O)c3n2CSC3)cc1 -9.4%
O=C1NCCN(Cc2ccoc2)C1CC(=O)N(CCO)Cc1ccccc1 (stereo not drawn) 1.1%
O=C(COc1cccc(C(F)(F)F)c1)N1CCN(c2ccc(O)cc2)CC1 -7.2%
Cc1ccc(-n2nc(C)c(=O)c(-c3ccccc3)c2NC(=O)C(C)C)cc1 11.6%
CCOC(=O)CC1C(=O)NCCN1c1nc2ccc(C)cn2c(=O)c1/C=C1\SC(=S)N(CC(C)C)C1=O (stereo not drawn) 26.9%
CC(C)c1nnc(NC(=O)CCC(=O)NCc2ccccc2Cl)s1 13%
CCOC(=O)c1c(-c2ccccc2)oc2ccc(O)cc12 -6%
Cc1onc(-c2ccccc2)c1C(=O)N1CCCN2C(=O)c3ccccc3C21 (stereo not drawn) -4.5%
CCOc1ccccc1NC(=O)NCCc1c[nH]c2ccccc12 5.7%
CN1C(=O)/C(=C\c2ccccc2OCc2ccccc2)SC1=S -1.8%
COC(=O)C1CCN(C2=C(NS(=O)(=O)c3ccc(Cl)cc3)C(=O)c3ccccc3C2=O)CC1 2%
Cc1cc(Nc2ccc(F)cc2F)n2ncnc2n1 -4.7%
CCc1cc2c(=O)c(-c3ccc4c(c3)OCCO4)coc2cc1OS(C)(=O)=O 8%
NC(=O)c1ccc[n+](CC(=O)c2ccc(Br)cc2)c1 9.5%
c1ccc(C(c2ccccn2)c2ccccn2)cc1 1.1%
CCc1noc(C)c1C(=O)N1CC(C)OC(C)C1 (stereo not drawn) 22%
COC(=O)C1=C(N)Oc2c(oc(CO)cc2=O)C1c1ccc(F)cc1 (stereo not drawn) 6%
COc1ccccc1NC(=O)COC(=O)c1ccccc1C(=O)N1CCN(c2ccccc2)CC1 -1.1%
CCCCC1(Cc2ccc([N+](=O)[O-])cc2)C(=O)N(c2ccccc2)N(c2ccccc2)C1=O 51.2%
CCN(C(=O)CSc1nnc(Nc2ccccc2C)s1)C1CCS(=O)(=O)C1 (stereo not drawn) 12.3%
COc1cc(NC(=O)CN2CCCCC2)c(C)cc1[N+](=O)[O-] 10.9%
O=C(Nc1nc(-c2ccc(F)c(F)c2)cs1)c1ccc(OCC2CCCO2)cc1 (stereo not drawn) -5.3%
Cc1ccc(Cn2cc(SCC(=O)Nc3nccs3)c3ccccc32)cc1 2.5%
COc1ccccc1CNC(=O)C1CCN(S(=O)(=O)c2ccc(-n3cnnn3)cc2)CC1 1%
Cc1ccc(C)c(N2CCN(C(=O)Cn3ncc4c([nH]c5ccc(C)cc54)c3=O)CC2)c1 0.4%
CCNc1nc2nc3ccc(C)cn3c(=O)c2cc1C(=O)NCC1CCCO1 (stereo not drawn) 7.3%
COc1ccc(CCN2C(=O)c3[nH]nc(-c4ccccc4O)c3C2c2cccc(Cl)c2)cc1 (stereo not drawn) 4.8%
Cc1ccc(NC(=O)C(OC(=O)c2ccccc2Cl)c2ccccc2)cc1Cl (stereo not drawn) 13.2%
Cc1cccc(N(CC(O)CON=C2c3ccccc3-c3ccccc32)S(C)(=O)=O)c1 (stereo not drawn) 30.8%
CN(C)CCCN(C(=O)CCc1ccccc1)c1nc2ccc(Br)cc2s1 44.7%
COc1ccc([N+](=O)[O-])cc1N(CC(=O)NCCC1=CCCCC1)S(C)(=O)=O 0.4%
Cn1c(N)c(C(=O)COC(=O)CCC2CCCCC2)c(=O)n(C)c1=O 8.4%
Cc1cccc(N=Nc2c(C)[nH]n(C(N)=S)c2=O)c1C 10.8%
CCOC(=O)CCNC(=O)N1CCCC(N(C)CCc2ccc(OC)c(OC)c2)C1 (stereo not drawn) 6.3%
O=C(c1ccco1)N(CCCN1CCOCC1)c1nc(-c2ccc(F)cc2)cs1 28.3%
CN1CCN(c2nc(C(N)=O)cc(-c3ccccc3)n2)CC1 -5.1%
CN1CCN(CC(O)Cn2c3ccccc3c3ccccc32)CC1 (stereo not drawn) -3.3%
O=C(NCc1cccnc1)C(=O)Nc1ccc([N+](=O)[O-])cc1 -2.9%
COC(=O)C1=C(C)OC(N)=C(C#N)C1c1ccccc1F (stereo not drawn) 9%
Nc1nonc1-n1nnc(C(=O)N/N=C/c2ccccc2Cl)c1-c1ccc2c(c1)OCO2 -3.5%
CC(C(=O)NCc1cccs1)N1C(=O)c2ccccc2C1=O (stereo not drawn) 17.5%
CCCC(=O)Nc1nc(C)c(C(C)=O)s1 -16%
COc1ccc(S(=O)(=O)n2nc(-c3cc(OC)c(OC)c(OC)c3)cc2N)cc1OC -6.7%
COc1ccc(C2c3ccc(O)cc3Oc3ncn4nc(-c5ccccn5)nc4c32)cc1OC (stereo not drawn) 14.6%
Cc1cc(C)n(/C(=C\N(C)C)C(=O)c2ccc(Cl)cc2)n1 6.9%
Cc1cccc(NC(=O)C2C3C=CC4(O3)C2C(=O)N(CCCN2CCCC2)C4C(=O)NC2CCCC(C)C2C)c1 (stereo not drawn) -6.5%
Cn1c(=O)n(CCc2ccccc2)c(=O)c2c1nc1n2CCCN1c1ccccc1 8.1%
CCN1C(=O)C(O)(C2COC(C)(C)CC2=O)c2ccccc21 (stereo not drawn) 7.4%
Cc1cc(C)c(C)c(OCCN2CC(C)OC(C)C2)c1 (stereo not drawn) -23.1%
N#Cc1c(N)nc(SCC(=O)C23CC4CC(CC(C4)C2)C3)c(C#N)c1-c1ccc(Cl)cc1 0.2%
CCCCN(C(=O)CCCc1nc2ccccc2c(=O)[nH]1)c1c(N)n(CCCC)c(=O)[nH]c1=O 21.5%
COc1ccc(C(CCNCc2ccccc2)c2ccc(F)cc2)cc1 (stereo not drawn) 37.5%
Cc1ccc(/C=C2/N=C(c3ccccc3)NNC2=O)cc1 -5.1%
CCCCCn1c(N)c(-c2nc3ccccc3o2)c2c([N+](=O)[O-])nn(CC)c(=O)c21 13.1%
CC1CN(S(=O)(=O)c2ccccc2)CN1C(=O)N1CCOCC1 (stereo not drawn) 15.3%
CCSc1n[nH]c2nc3c(c(=O)n12)C1(CCCC1)Cc1ccccc1-3 10.3%
O=C(O)c1ccccc1NCc1ccsc1 -6.3%
Cc1cc(C)cc(NC2=C(N)C(=O)c3ccccc3C2=O)c1 6.8%
Oc1ccc(/C=N/Nc2nc(-c3cccnc3)nc3ccccc23)c(O)c1 1.9%
COc1ccc(C(OCC(O)CNCCc2ccccc2)c2ccc(OC)cc2)cc1 (stereo not drawn) 8.1%
CC[C@H](C)[C@@H](NC(=O)O[C@@H]1C(=O)c2cc(Br)ccc2O[C@H]1c1ccc2c(c1)OCO2)C(=O)OC -3.7%
CC1=CC(C)(C)N2C(=O)C3(NCCc4c3[nH]c3ccccc43)c3cccc1c32 (stereo not drawn) 18.2%
COc1cc(Br)c(-c2sc(Nc3ccccc3)n[n+]2-c2ccccc2)cc1OC 40.4%
Cc1nc(N2CCN(S(=O)(=O)c3ccccc3)CC2)c2c3c(sc2n1)CC(C)CC3 (stereo not drawn) 14.2%
CCCCC(C(=O)NC1CCCC1)N(C(=O)c1snc(C(N)=O)c1N)c1ccc(OCC)cc1 (stereo not drawn) 4.9%
Cc1cc(C)c(C2C(C#N)=C(N)Oc3n[nH]c(C)c32)cc1CN1CCCC1 (stereo not drawn) 7.5%
CC(C)c1ccc(C2CC(=O)c3cnc(NC(=O)c4ccco4)nc3C2)cc1 (stereo not drawn) 6.3%
CCc1nnc(NS(=O)(=O)c2ccc(NC(=O)Nc3ccc(OC)cc3)cc2)s1 -0.7%
COc1cc(NS(=O)(=O)c2ccc(Nc3nc(-c4cccc([N+](=O)[O-])c4)cs3)cc2)nc(OC)n1 0.2%
COc1ccccc1NC(=O)Nc1ccnn1C1CCCCC1 0.2%
Cc1ccc(NC(=O)CSc2nnc3n2CCCCC3)cc1 4.6%
CCOC(=O)c1c(NC(=O)C2=C(C)NC(=S)NC2c2ccc(F)cc2F)sc(C)c1C (stereo not drawn) 10%
Cc1cc(C(F)(F)F)nc(-n2cc(-c3ccccc3)nn2)n1 7.4%
Cc1ccccc1NC(=S)N(CCCN1CCOCC1)Cc1cccs1 54.6%
Cc1ccc2nc3c(cc(C(=O)NCc4ccco4)c(=N)n3Cc3ccco3)c(=O)n2c1 23.2%
O=C1c2ccccc2C(=O)C2OC12 (stereo not drawn) 12.7%
CCOC(=O)c1cnc2c(c(C)nn2C)c1Oc1cc(Cl)cc(Cl)c1 -4.2%
c1ccc(-c2ccc(-c3nccc4ccccc34)[nH]2)cc1 36%
O=C(CSc1ccc(F)cc1)NC12CC3CC(CC(C3)C1)C2 -6%

inhibition, active:
N#Cc1c(N)nc2c(c1-c1cccc(O)c1)CCCCCC2 76%
Cc1sc2nc(CSc3nc4ccccc4c(=O)n3CCCN3CCOCC3)[nH]c(=O)c2c1C 89.7%
O=C(c1ccco1)N(CCCN1CCOCC1)c1nc(-c2ccc(Cl)cc2)cs1 69.4%
COc1ccc(OC)c(-c2csc(N(CC3CCCO3)C(=O)C3CCCCC3)n2)c1 (stereo not drawn) 82.9%
CCCN1C(=O)/C(=C/c2c(N3CCNC(=O)C3CC(=O)OCC)nc3c(C)cccn3c2=O)SC1=S (stereo not drawn) 88.9%
